High-throughput results as filed in PubChem.
ELG1 DNA repair: inhibitors of ELG1-dependent DNA repair in HEK293T cells. HEK293T ELG1-luciferase reporter, luminescence, 16 h; DNA damage induced by 5-fluorouridine. Potency, µM (doses to about 46.1 µM), inactives show top-dose activity change, negative = inhibition, most hits filed as inhibitors. hit rate 2.3% among 330,000. AID 504467; note: potency is the fitted concentration of half-maximal effect; nearly all actives have a fitted effect of over 55% in size
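DMSO vehicle served as the neutral condition. Each well held 2,000 cells given 5-fluorouridine plus compound; after 16 hr at 37 °C/5% CO2, ONE-Glo was added and luciferase measured 30 min later.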
IL-1B inflam inh: inhibitors of inflammasome signaling (IL-1 beta secretion) | activity change, % at 57.5 µM | THP-1 LPS/ATP IL-1B secretion, AlphaLISA, 16 h; hits give low values | AID 743279 | hit rate 4.7% among 360,000; in the data active = activity change below about -50%; inconclusive = mostly about -30% to -49%
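Secreted IL-1B measured by AlphaLISA bead assay after 16 h compound exposure of THP-1 cells; compounds (final up to 57.5 uM) added 1 h before LPS (250 ng/mL) and ATP (1.25 mM) stimulation; lower signal means less secretion.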
Giardia killer: kills Giardia lamblia. hit rate 0.15% among 340,000. Giardia lamblia trophozoite viability. activity change, % at 7.66 µM, hits read low; in the data active = activity change below about -80%; inconclusive = between about -30% and that limit;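 note: parasites exposed to compound for two days anaerobically before the ATP read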
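Killing of trophozoites was scored by loss of ATP luminescence after a 48 hrs anaerobic exposure to compounds at 37 deg C, using 100 cells per well.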
DT40 TDP1 CPT: DT40-hTDP1 cell growth loss with CPT; chicken DT40 Tdp1-/-;hTDP1 cells + 20 nM CPT, ATP luminescence, 48 h; Potency, µM (series often up to 46.2 µM), without a hit: at the highest dose activity change, negative = growth inhibition, most hits filed as inhibitors; hit rate 12% among 420,000; AID 686979; note: potency is the fitted concentration of half-maximal effect; nearly all actives have a fitted effect of over 55% in size
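Cell growth measured by CellTiter-Glo luminescence after a minimum 48 h, 37 C compound exposure with 20 nM CPT in Tdp1-knockout DT40 cells stably expressing hTDP1, seeded 400/well; qHTS titration format.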
TDP1 cell noCPT: qHTS for Inhibitors of human tyrosyl-DNA phosphodiesterase 1 (TDP1): qHTS in cells in absence of CPT; DT40 Tdp1-/- hTDP1 cells, no CPT, ATP luminescence, 48 h; Potency, µM (highest dose often 46.2 µM), for the others: at the top dose activity change, negative = growth inhibition, usual class: inhibitors; hit rate 15% among 420,000; note: potency is the fitted concentration of half-maximal effect; nearly all actives have a fitted effect of over 55% in size
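DT40 Tdp1-/-;hTDP1 cells, no CPT (DMSO vehicle only), 400 cells/well; compounds pin-transferred; ≥48 hr, 37 °C; CellTiter-Glo 30 min RT dark, luminescence read.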
TDP1 block: inhibitors of human tyrosyl-DNA phosphodiesterase TDP1; Q9NUW8; AID 485290; recombinant TDP1, AlphaScreen DNA substrate cleavage; hit rate 0.28% among 350,000; Potency, µM (top dose mostly 130 µM), for inactives: top-dose activity change, negative = inhibition, hits mostly inhibitors; note: potency is the fitted concentration of half-maximal effect; nearly all actives have a fitted effect of over 40% in size
Target sequence (Q9NUW8 whole entry, looked up): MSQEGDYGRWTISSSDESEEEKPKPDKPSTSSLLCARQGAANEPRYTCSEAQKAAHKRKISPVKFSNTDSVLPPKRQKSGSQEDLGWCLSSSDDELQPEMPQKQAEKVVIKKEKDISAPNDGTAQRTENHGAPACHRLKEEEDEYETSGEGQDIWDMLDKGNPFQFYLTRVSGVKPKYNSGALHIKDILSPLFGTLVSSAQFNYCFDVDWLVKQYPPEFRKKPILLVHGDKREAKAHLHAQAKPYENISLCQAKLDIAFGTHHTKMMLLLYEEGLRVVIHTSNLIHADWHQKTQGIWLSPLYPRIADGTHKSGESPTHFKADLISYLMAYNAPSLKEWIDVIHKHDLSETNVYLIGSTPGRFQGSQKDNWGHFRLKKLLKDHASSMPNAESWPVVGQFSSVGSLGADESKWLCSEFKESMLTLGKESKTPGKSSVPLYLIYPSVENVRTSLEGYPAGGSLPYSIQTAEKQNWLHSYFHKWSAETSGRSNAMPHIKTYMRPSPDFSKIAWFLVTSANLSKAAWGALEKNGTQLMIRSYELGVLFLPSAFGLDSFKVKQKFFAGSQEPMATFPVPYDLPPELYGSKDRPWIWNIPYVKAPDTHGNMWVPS
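Recombinant human Tdp1 (E. coli-expressed, 1 nM final) preincubated with compounds 15 min at room temperature, then 5'-biotin/3'-phosphotyrosine-FITC DNA substrate (15 nM final) added for 5 min. AlphaScreen beads (10 ug/ml final) added 10 min; cleavage lowers signal.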
* hit, by the source's call; [ ] = remark or other dose. Rows were chosen to be rich in hits. Some 19% of all compounds tested hit in one or more screens of this group. Unless noted, calls come from the whole dose curve; as a rule, active = well fitted curve in the direction sought with a large enough effect; inconclusive = small, poorly fitted or top-dose-only effect, or another doubt; inactive = no such curve, though single readings can be large; an effect the other way counts as inactive or inconclusive. % is set by controls: 0 for no effect and ±100 for the full control effect.

Screening CCOc1ccc(NC(=O)CSc2nnnn2C2CC2)cc1S(=O)(=O)N1CCCC1 returned ELG1 DNA repair 8.4%, IL-1B inflam inh 6.7, Giardia killer -5.9, DT40 TDP1 CPT -21.6%, TDP1 cell noCPT 1.3% and TDP1 block 2.1%.
`COc1ccc(-c2c(C#Cc3ccsc3)c3ccccc3n2C)cc1` gave ELG1 DNA repair inconclusive, IL-1B inflam inh 21.0, Giardia killer -23.5, DT40 TDP1 CPT 20.6µM* and TDP1 cell noCPT 23.1µM*.
Screening CCOc1cc(C(=O)NC(=S)Nc2ccc(Cl)c(C(=O)O)c2)cc(OCC)c1OCC returned ELG1 DNA repair 13.5%, IL-1B inflam inh 33.3, Giardia killer 23.9, DT40 TDP1 CPT -1.4%, TDP1 cell noCPT -4.7% and TDP1 block -5.1%.
O=C1COc2ccc(C(=O)COC(=O)CNC(=O)C3CCCCC3)cc2N1 was read as ELG1 DNA repair 16.9%, IL-1B inflam inh 27.9, Giardia killer 4.9, DT40 TDP1 CPT 0.1%, TDP1 cell noCPT -4.7% and TDP1 block 4.9%.
`COc1ccc(C(=O)N(C)C2CCCc3ccccc32)cc1OC1CCN(C(C)C)CC1` (configuration not stated) gave ELG1 DNA repair -4.3%, IL-1B inflam inh -0.7, Giardia killer 11.8, DT40 TDP1 CPT 20.6µM*, TDP1 cell noCPT inconclusive and TDP1 block 2.3%.
Screening COc1ccc(NC(=O)CC2C(=O)N(c3cccc(OC)c3)C(=O)N2CCc2cccs2)cc1 (configuration not stated) returned DT40 TDP1 CPT inconclusive, TDP1 cell noCPT 20.6µM* and TDP1 block -6.4%.
Screening CC(C)CCCC(C)NC(=O)c1cc(S(=O)(=O)N2CCCCC2)ccc1N1CCOCC1 (configuration not stated) returned ELG1 DNA repair 11.2µM*, IL-1B inflam inh -25.8, Giardia killer 0.5, DT40 TDP1 CPT 23.1µM*, TDP1 cell noCPT 13µM* and TDP1 block 0.0%.
`Cc1ccc(S(=O)(=O)NCC(NCc2ccc(F)cc2)c2ccccc2)cc1` (configuration not stated) gave ELG1 DNA repair 3.3%, IL-1B inflam inh 2.2, Giardia killer -11.4, DT40 TDP1 CPT inconclusive, TDP1 cell noCPT inconclusive and TDP1 block -11.9%.
`COc1cc(NC(=O)Nc2nnc(N3CCCCCC3)s2)cc(OC)c1` gave DT40 TDP1 CPT 23.1µM*, TDP1 cell noCPT 16.4µM* and TDP1 block 5.7%.
COc1cccc(NC(=O)NCc2ccc3c(c2)CCN3C(=O)c2ccccc2)c1 was read as DT40 TDP1 CPT inconclusive, TDP1 cell noCPT inconclusive and TDP1 block 7.7%.
For O=C1Cc2cc(S(=O)(=O)Nc3ccccc3Cl)cc3c2N1CCC3 the results were ELG1 DNA repair 1.8%, IL-1B inflam inh -12.5, Giardia killer 4.3, DT40 TDP1 CPT -5.9%, TDP1 cell noCPT 11.3% and TDP1 block 4.5%.
For CCCN(C(=O)Cn1cnc2sc(C)c(S(=O)(=O)N3CCN(c4ncccn4)CC3)c2c1=O)c1cccc(C)c1 the results were DT40 TDP1 CPT -26.1%, TDP1 cell noCPT 14.6µM* and TDP1 block 3.6%.
Cc1ccccc1Cn1c(=O)n(CCC(=O)NCc2ccco2)c(=O)c2sccc21 was read as DT40 TDP1 CPT -4.5%, TDP1 cell noCPT -9.2% and TDP1 block 0.9%.
`O=C(NC1CCCCC1)C(c1ccccc1)N1CCc2ccccc21` (configuration not stated) gave ELG1 DNA repair inconclusive, IL-1B inflam inh -10.8, Giardia killer -21.7, DT40 TDP1 CPT 25.9µM*, TDP1 cell noCPT 20.6µM* and TDP1 block 8.6%.
CC(=O)Nc1ccc(S(=O)(=O)N2CCC(C(=O)NCCC(=O)NCc3ccccc3)CC2)cc1 was read as ELG1 DNA repair 12.7%, IL-1B inflam inh 4.1, Giardia killer 7.7, DT40 TDP1 CPT -27.5%, TDP1 cell noCPT 28.5% and TDP1 block 0.8%.
For Cc1ccc(NC(=O)CSc2nnc(-c3ccc(Br)cc3)o2)c(C)c1 the results were DT40 TDP1 CPT inconclusive, TDP1 cell noCPT -53.2% and TDP1 block 4.7%.
For Cc1ccc(S(=O)(=O)N2C[C@H]3[C@H]4C(=O)N(Cc5ccccc5)C(=O)[C@H]4CC(=O)[C@H]3[C@@H]2c2ccccc2Cl)cc1 the results were IL-1B inflam inh -5.9, DT40 TDP1 CPT -28.0% and TDP1 cell noCPT inconclusive.
For N[C@](CC1c2ccccc2Oc2ccccc21)(C(=O)O)[C@H]1C[C@@H]1C(=O)O the results were DT40 TDP1 CPT -29.8%, TDP1 cell noCPT -18.1% and TDP1 block 3.7%.
For COC(=O)c1cc(S(=O)(=O)N2CCC(c3cc(OC)ccc3OC)C2)c[nH]1 (configuration not stated) the results were ELG1 DNA repair inconclusive, IL-1B inflam inh -5.2, Giardia killer 13.9, DT40 TDP1 CPT 13µM*, TDP1 cell noCPT inconclusive and TDP1 block 2.0%.
Screening CN(C)c1ccccc1C(=O)N1CCCC(C(=O)c2ccc3ccccc3c2)C1 (configuration not stated) returned ELG1 DNA repair inconclusive, IL-1B inflam inh -7.6, Giardia killer 20.2, DT40 TDP1 CPT inconclusive, TDP1 cell noCPT 23.1µM* and TDP1 block 2.7%.
For COc1ccc(NCc2cccn2-c2nnc(N3CCC(C)CC3)s2)c(OC)c1 the results were DT40 TDP1 CPT inconclusive, TDP1 cell noCPT 16.4µM* and TDP1 block 12.7%.
Screening COc1ccc(/C=C/c2cnccn2)cc1OC returned DT40 TDP1 CPT -22.3% and TDP1 cell noCPT -25.1%.
`CC(COc1ccccc1)N1CCC(CO)(CCc2ccccc2)CC1` (configuration not stated) gave ELG1 DNA repair -6.6%, IL-1B inflam inh -66.6*, Giardia killer -12.7, DT40 TDP1 CPT inconclusive, TDP1 cell noCPT inconclusive and TDP1 block -3.5%.
For O=C(Nc1ccccc1)c1nccn1Cc1ccc(F)cc1 the results were ELG1 DNA repair inconclusive, IL-1B inflam inh -19.7, Giardia killer 0.5, DT40 TDP1 CPT -14.4%, TDP1 cell noCPT -21.1% and TDP1 block -1.2%.
CCCCC/C=C\C=C\[C@H](O)CCCCCCCC(=O)O was read as DT40 TDP1 CPT 0.8%[0.628 µM], TDP1 cell noCPT 2.6%[0.628 µM] and TDP1 block 11.0%.
`COc1ccc(OC(=O)c2nc(SCc3ccccc3C)ncc2Cl)cc1` gave DT40 TDP1 CPT -17.1%, TDP1 cell noCPT -21.2% and TDP1 block 4.7%.
Screening O=C1OC(C(=O)Nc2cc(C(F)(F)F)ccc2Cl)Cc2ccccc21 (configuration not stated) returned DT40 TDP1 CPT -11.9%, TDP1 cell noCPT -10.1% and TDP1 block -2.1%.
Screening O=C(Nc1ccccc1)C1CCN(S(=O)(=O)c2ccc3c(c2)CCCN3C(=O)C2CCC2)CC1 returned DT40 TDP1 CPT inconclusive, TDP1 cell noCPT inconclusive and TDP1 block 6.6%.
For Cc1ccc(C(=O)Nc2ccc(Br)c(C(F)(F)F)c2)cc1 the results were ELG1 DNA repair inconclusive, IL-1B inflam inh inconclusive, Giardia killer 3.6, DT40 TDP1 CPT inconclusive, TDP1 cell noCPT 23.1µM* and TDP1 block -9.6%.
